{"source": "PubChem BioAssay (Tox21)", "note": "Unmarked numbers belong to inactive results. Activity calls are given as the source filed them. The call rests on the fitted dose curve; in most records, active means well fitted curve in the direction sought with a large enough effect in the repeat runs; inconclusive means weak or mixed curves; inactive means flat fitted curve, though single readings scatter. On the % scale 0 is the no-effect control and ±100 the full control effect.", "data": [{"assay": "qHTS assay to test for compound auto fluorescence at 535 nm (green) in HepG2 cells (AID 720675)", "conditions": "green autofluorescence 485/535 nm, 1 h; series mostly up to 91.3 µM; fluorescence, % of fluorescein control: at the top concentration", "description": "National Center for Advancing Translational Sciences [NCATS]\nNIH Chemical Genomics Center [NCGC]\nU.S. Environmental Protection Agency [EPA]\nNational Institutes of Environmental Health Sciences [NIEHS]\nNational Toxicology Program [NTP]\nU.S. Food and Drug Administration [FDA]\nCompound auto fluorescence often interferes with screening of the compound library against various biological targets and signaling pathways. Some of these compounds may have fluorophoric properties. Such properties may interfere with the assay outputs resulting in false positives and/or negatives. To decrease such complications and ensure the compound activities are relevant in terms of biological response, the Tox21 10K compound library was screened for auto fluorescence.\nFrom the fluorophores used as reporter signals in our screening assays, the auto fluorescence equivalencies of compounds against three fluorophores have been evaluated: Triamterene, Fluorescein and Rose Bengal sodium for blue, green and red fluorescence, respectively. The fluorescence intensities were measured using Excitation/Emission wavelengths at 405/460nm, 485/535nm and 540/590nm for blue, green and red labels, respectively. This assay includes the green fluorescence data.\nTox21 Assay Protocol Summary:\n2,000 HepG2 cells in 5 uL of culture medium (MEM containing 10% FBS) per well were dispensed into black wall/clear bottom 1536-well plates using a Multidrop Combi Dispenser (ThermoFisher Scientific, Waltham, MA). The assay plates were incubated overnight at 37 C to allow cell attachment to the well bottom, followed by the transfer of 23 nL compound or DMSO vehicle by a pintool work station (Kalypsys , San Diego, CA). After the assay plates were incubated for 1 hr at 37 C and 5% CO2, fluorescence intensities in the assay plates were measured by an Envision (PerkinElmer, Shelton, CT) plate reader using three labels for measuring blue, green and red fluorescence at […] 460, 535 and 590 nm respectively.", "units": {"fluorescence, % of fluorescein control": "%"}, "values": [{"smiles": "N[C@@H](Cc1cc(I)c(Oc2cc(I)c(O)c(I)c2)c(I)c1)C(=O)O", "outcome": "inactive"}, {"smiles": "COc1ccc(Nc2ccccc2)c(C)c1", "outcome": "inactive"}, {"smiles": "O=C(Oc1ccccc1)c1ccccc1", "outcome": "inactive"}, {"smiles": "CSCCC=O", "outcome": "inactive"}, {"smiles": "O=C(O)c1cc(C(=O)O)cc(S(=O)(=O)O)c1", "outcome": "inactive"}, {"smiles": "C[C@H]1C[C@H]2[C@@H]3CCC4=CC(=O)C=C[C@]4(C)[C@@]3(F)[C@@H](O)C[C@]2(C)[C@@]1(O)C(=O)CO", "outcome": "inactive"}, {"smiles": "CCCCCOC(C)=O", "outcome": "inactive"}, {"smiles": "COc1ccc(NC(C)=O)cc1N", "outcome": "inactive"}, {"smiles": "Fc1ccc(Br)cc1", "outcome": "inactive"}, {"smiles": "Cc1cccc(O)c1", "outcome": "inactive"}, {"smiles": "C#C[C@]1(O)CC[C@H]2[C@@H]3CCC4=CC(=O)CC[C@@H]4[C@H]3CC[C@@]21C", "outcome": "inactive"}, {"smiles": "Cc1ccc(S(N)(=O)=O)cc1", "outcome": "inactive"}, {"smiles": "CCN(CC)CCCC(C)Nc1ccnc2cc(Cl)ccc12", "note": "(stereo not given)", "outcome": "inactive"}, {"smiles": "CN(C)CCOCCN(C)C", "outcome": "inactive"}, {"smiles": "CCCCCC(N)=O", "outcome": "inactive"}, {"smiles": "CCCCCCCC(=O)OC", "outcome": "inactive"}, {"smiles": "O=C(O)CC(C(=O)O)C(CC(=O)O)C(=O)O", "note": "(stereo not given)", "outcome": "inactive"}, {"smiles": "C#CCN(C)Cc1ccccc1", "outcome": "inactive"}, {"smiles": "Cc1ccc(N(C)C)cc1", "outcome": "inactive"}, {"smiles": "CC(C)c1ccc(S(=O)(=O)O)cc1", "outcome": "inactive"}, {"smiles": "CCCCCCCCCCCCCCO", "outcome": "inactive"}, {"smiles": "C=CCOC(=O)c1ccccc1C(=O)OCC=C", "outcome": "inactive"}, {"smiles": "CCCCCC1=CCCC1=O", "outcome": "inactive"}, {"smiles": "CCCCC(CC)COC(=O)C(C#N)=C(c1ccccc1)c1ccccc1", "note": "(stereo not given)", "outcome": "inactive"}, {"smiles": "CCCCC(CC)COC(=O)CS", "note": "(stereo not given)", "outcome": "inactive"}, {"smiles": "CCOC(=O)NNc1nncc2ccccc12", "outcome": "inactive"}, {"smiles": "OCCOCCN1CCN(C2=Nc3ccccc3Sc3ccccc32)CC1", "outcome": "inactive"}, {"smiles": "CC(=O)Nc1ccccc1", "outcome": "inactive"}, {"smiles": "O=c1[nH]nnc2ccccc12", "outcome": "inactive"}, {"smiles": "CC(O)COCC(C)O", "note": "(stereo not given)", "outcome": "inactive"}, {"smiles": "O=C(CC(C(=O)OC1CCCCC1)S(=O)(=O)O)OC1CCCCC1", "note": "(stereo not given)", "outcome": "inactive"}, {"smiles": "O=C(O)c1cc(O)c(O)c(O)c1", "outcome": "inactive"}, {"smiles": "CC1=CCC2CC1C2(C)C", "note": "(stereo not given)", "outcome": "inactive"}, {"smiles": "O=C(OCCOCCOC(=O)c1ccccc1)c1ccccc1", "outcome": "inactive"}, {"smiles": "CC(=O)CC(=O)Nc1ccccc1C", "outcome": "inactive"}, {"smiles": "O=C(O)c1ccccc1C(c1ccc(O)cc1)c1ccc(O)cc1", "fluorescence, % of fluorescein control": 0.0634}, {"smiles": "O=C(O)c1ccc(C(=O)O)cc1", "outcome": "inactive"}, {"smiles": "O=[N+]([O-])c1ccc(/C=C/c2ccc([N+](=O)[O-])cc2S(=O)(=O)O)c(S(=O)(=O)O)c1", "outcome": "inactive"}, {"smiles": "COc1ccc2cc([C@H](C)C(=O)O)ccc2c1", "outcome": "inactive"}, {"smiles": "O=c1[nH]c(=O)n([C@H]2C[C@H](O)[C@@H](CO)O2)cc1Br", "outcome": "inactive"}]}]}
